High-throughput results as filed in PubChem BioAssay.
Mtb MbtI inh: inhibitors of Mycobacterium tuberculosis siderophore enzyme MbtI | purified MbtI enzyme, fluorescence intensity read-out | inhibition, % (no concentration beside the values) | actives 0.89% (n = 100,000) | AID 493033; in the data active means inhibition mostly above about 56%, no sharp cut-off; inactive means mostly below about 77%
Polio RdRp inh: inhibitors of poliovirus RNA polymerase binding and polymerization; actives 0.66% (n = 150,000); % elongation, % (compound at 16.7 µg/mL); poliovirus polymerase elongation, fluorescence polarization; stronger effect = lower value; AID 588519; in the data active means % elongation below about 90%
AID504770: growth inhibitors of E. coli YBA685 in a screen for V. cholerae RctB (chromosome II replication) inhibitors; E. coli YBA685 rctB-dependent plasmid, OD600 growth, 3 h; stronger effect = lower value; z-score (concentration not given with the values); actives 0.27% (n = 130,000); in the data active means z-score below about -2, passing the limit was not always enough
Mtb MenB inh: inhibitors of Mycobacterium tuberculosis MenB enzyme. AID 540299. actives 0.43% (n = 100,000). MenB enzyme assay, absorbance read-out. inhibition, % (test concentration not listed). P9WNP5; in the data active means inhibition above about 21%, passing the limit was not always enough
Target sequence (P9WNP5 whole entry, looked up): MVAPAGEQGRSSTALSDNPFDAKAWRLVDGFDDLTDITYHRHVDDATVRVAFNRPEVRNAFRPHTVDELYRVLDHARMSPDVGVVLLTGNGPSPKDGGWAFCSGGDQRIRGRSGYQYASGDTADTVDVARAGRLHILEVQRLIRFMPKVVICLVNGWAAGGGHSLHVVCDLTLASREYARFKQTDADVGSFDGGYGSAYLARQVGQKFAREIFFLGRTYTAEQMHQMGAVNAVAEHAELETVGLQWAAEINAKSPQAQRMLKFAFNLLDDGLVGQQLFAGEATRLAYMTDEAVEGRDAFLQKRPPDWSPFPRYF
Numbers stand for hits. An excerpt weighted towards active compounds, which were near 1.4% of everything screened.

How did Nc1ccc(N2CCOCC2)c2nonc12 do in these assays?
Mtb MbtI inh: inactive; Polio RdRp inh: 85; AID504770: inactive; Mtb MenB inh: inactive

How did CC(C)(C)C(=O)NC1CCN(S(C)(=O)=O)CC1 do in these assays?
Mtb MbtI inh: inactive; Polio RdRp inh: inactive; AID504770: inactive; Mtb MenB inh: 31

What do the screens show for `COc1ccc(OC)c(CNC(=O)c2cc3c(-c4ccc(OC)c(OC)c4)nn(C)c3s2)c1`?
Polio RdRp inh: inactive

How did N#CCCn1c(=S)[nH]c2ccccc21 do in these assays?
Mtb MbtI inh: inactive; Polio RdRp inh: 82; AID504770: inactive; Mtb MenB inh: inactive

How did O=C1C=CC(=O)N1c1ccc2c(c1)OCO2 do in these assays?
Mtb MbtI inh: 99; Polio RdRp inh: inactive; AID504770: -2; Mtb MenB inh: inactive

How did CCOC(=O)c1sc2nc(C(F)(F)F)nn2c1C do in these assays?
AID504770: -2.5

What do the screens show for `Cc1nn(-c2ccc(Cl)cc2)c2sc(C(=O)NC(C)(C)CO)cc12`?
Mtb MbtI inh: inactive; Polio RdRp inh: inactive; AID504770: inactive; Mtb MenB inh: inactive

Results for CCN1CCN(C(c2cccnc2)c2ccc3cccnc3c2O)CC1 (stereo unspecified) ?
Mtb MbtI inh: 89; Polio RdRp inh: 87; AID504770: inactive; Mtb MenB inh: inactive

How did C[C@H]1c2cccc(O)c2C(O)=C2C(=O)[C@]3(O)C(O)=C(C(N)=O)C(=O)[C@@H](N(C)C)[C@@H]3[C@@H](O)[C@@H]21 do in these assays?
Mtb MbtI inh: inactive; Polio RdRp inh: inactive; AID504770: inactive; Mtb MenB inh: inactive

What do the screens show for `CC1=C/C(=N\Nc2ccccc2Cl)CC1`?
Mtb MbtI inh: 72; Polio RdRp inh: inactive; AID504770: inactive; Mtb MenB inh: inactive

What do the screens show for `COC(=O)c1c(NC(=O)C(F)(F)F)sc2c1CCCC2`?
Polio RdRp inh: 88; AID504770: inactive; Mtb MenB inh: inactive

Results for CSc1nc(NC(N)=S)nc(NC(C)C)n1 ?
Mtb MbtI inh: 87; Polio RdRp inh: inactive; AID504770: inactive; Mtb MenB inh: inactive

How did O=C(NCc1ccco1)C(Sc1ccccc1)c1ccccc1 (stereo unspecified) do in these assays?
Mtb MbtI inh: inactive; Polio RdRp inh: inactive; AID504770: inactive; Mtb MenB inh: 32.7

What do the screens show for `O=C1NC(=S)N(c2ccccc2)C(=O)/C1=C/C=C/c1ccco1`?
Mtb MbtI inh: inactive; Polio RdRp inh: inactive; AID504770: inactive; Mtb MenB inh: inactive

What do the screens show for `CC(NC(=O)Cn1ncc2ccccc21)c1ccccc1` (stereo unspecified)?
Mtb MbtI inh: inactive; Polio RdRp inh: inactive; AID504770: inactive; Mtb MenB inh: inactive

Results for NC(=O)c1c(NC(=O)c2noc3c2CCCC3)sc2c1CCCC2 ?
Polio RdRp inh: 69

How did CC(C)C(NC(=O)c1ccccc1)C(=O)O (stereo unspecified) do in these assays?
Mtb MbtI inh: inactive; Polio RdRp inh: inactive; AID504770: inactive; Mtb MenB inh: inactive

Results for ClCc1csc(Nc2ccccc2)n1 ?
Mtb MbtI inh: inactive; Polio RdRp inh: inactive; AID504770: inactive

How did CNC1(C#N)CCC(C)CC1 (stereo unspecified) do in these assays?
Mtb MbtI inh: inactive; Polio RdRp inh: inactive; AID504770: -2.3; Mtb MenB inh: inactive

Results for COc1ccc(C2C(C#N)=C(N)Oc3c2ccc(=O)c2c(C)oc(C)c32)cc1 (stereo unspecified) ?
AID504770: inactive

What do the screens show for `CCn1c(COc2cccc(C)c2)nnc1SCC(=O)N1C(C)CCCC1C` (stereo unspecified)?
Mtb MbtI inh: inactive; Polio RdRp inh: inactive; AID504770: inactive; Mtb MenB inh: 39

How did COc1ccc(CNCc2cccc(OC)c2)cc1 do in these assays?
Mtb MbtI inh: inactive; Polio RdRp inh: 89.0; AID504770: inactive; Mtb MenB inh: inactive

What do the screens show for `CC(C)P(=O)(c1cccc(C(=O)O)c1)C(C)C`?
Polio RdRp inh: inactive; AID504770: inactive; Mtb MenB inh: 23

Results for Brc1ccc(-c2csc(=NC3CC3)n2N=C2CCCC2)s1 ?
Mtb MbtI inh: inactive; Polio RdRp inh: inactive; AID504770: inactive; Mtb MenB inh: inactive

What do the screens show for `CC(C)OC(=O)CN1CCN(S(=O)(=O)c2ccc(C(C)C)cc2)CC1`?
Mtb MbtI inh: inactive; Polio RdRp inh: inactive; AID504770: inactive; Mtb MenB inh: inactive

What do the screens show for `CN1CCSC1=Nc1cccc(C(F)(F)F)c1`?
Mtb MbtI inh: inactive; Polio RdRp inh: inactive; AID504770: inactive; Mtb MenB inh: inactive

How did COCCN(Cc1ccccc1)C(=O)c1ccc2c(c1)NC(=O)CS2 do in these assays?
Mtb MbtI inh: 63; Polio RdRp inh: inactive; AID504770: inactive; Mtb MenB inh: inactive

Results for CC1CCCN(C(=O)C2c3ccccc3C(=O)N(C)C2c2c[nH]c3ccccc23)C1 (stereo unspecified) ?
Mtb MbtI inh: inactive; Polio RdRp inh: inactive; AID504770: inactive; Mtb MenB inh: inactive

How did CCOC(=O)c1c(N2C(=O)C=CC2=O)sc(C)c1-c1ccccc1 do in these assays?
Mtb MbtI inh: 77; Polio RdRp inh: inactive; AID504770: inactive; Mtb MenB inh: inactive

Results for Cn1cc(NC(=O)NCCc2ccsc2)c2ccccc2c1=O ?
Mtb MbtI inh: inactive; Polio RdRp inh: 57; AID504770: inactive; Mtb MenB inh: inactive
